Here are results for 8 compounds from PubChem BioAssay (EPA / NIEHS).

Assay [1] can be described thus: CCTE_Shafer_MEA_dev_firing_rate_mean: CCTE's Neural Network Formation Assay for Mean Firing Rate, Shafer Lab (AID 2284031).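 On AC50: curve fitted for loss of firing so AC50 reflects decreased mean firing rate.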 Summed up: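 Read-out: spike count/recording length, averaged over active electrodes, then AUC across days 5, 7, 9, 12. Rat cortical cultures on MEA; continuous 12-day exposure, media and treatment renewed DIV 5, 9; DMSO baseline.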
Assay [2] in a line: CCTE_Shafer_MEA_dev_per_burst_spike_percent: CCTE's Neural Network Formation Assay for Percent of Spikes in a Burst, Shafer Lab (AID 2284032).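 On AC50: fitted as a decrease in burst spike percentage below DMSO baseline.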 In short, it runs like this:
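Value is trapezoidal AUC over recordings on days 5, 7, 9 and 12 of the well-mean fraction of spikes falling in single-electrode bursts; rat cortical cultures exposed continuously from plating, treatment renewed DIV 5 and 9, fitted downward against DMSO.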

A short description of assay [3]: CCTE_Shafer_MEA_dev_active_electrodes_number: CCTE's Neural Network Formation Assay for Number of Active Electrodes, Shafer Lab (AID 2284040; active means hit-call score of the fitted dose curve at least 0.9, where 1 is the maximum;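 on AC50: potency for loss of active electrodes versus DMSO so lower counts are hits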). Summed up:
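Developing rat cortical networks on MEAs, exposed DIV 0–12. Value is the AUC of active-electrode counts (≥5 spikes/min) from days 5, 7, 9, 12, relative to DMSO.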

Assay [4] is described as follows: CCTE_Shafer_MEA_dev_burst_rate: CCTE's Neural Network Formation Assay for Burst Rate, Shafer Lab (AID 2284042).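 On AC50: potency for loss of burst rate below DMSO control.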 In short, it runs like this:
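Cells plated, treated day 0; recorded DIV 5, 7, 9, 12; fed and re-treated DIV 5, 9. Endpoint: bursts per recording time, active-electrode well mean, trapezoidal AUC, fitted in decreasing direction against DMSO baseline.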

Assay [5] is described as follows: CCTE_Shafer_MEA_dev_per_burst_interspike_interval: CCTE's Neural Network Formation Assay for Burst Interspike Interval, Shafer Lab (AID 2284044).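 On AC50: potency for a decrease of within-burst interspike interval below DMSO level.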 Summed up:
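Rat cortical primary cultures, 16 electrodes/well; compound from plating, renewed with full media change DIV 5 and 9. Spikes via adaptive detector; per-burst ISI well-mean over active bursting electrodes; AUC of DIV 5/7/9/12 recordings; loss-direction fit vs DMSO.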

Assay [6] can be described thus: CCTE_Shafer_MEA_dev_burst_duration_mean: CCTE's Neural Network Formation Assay for Mean Burst Duration, Shafer Lab (AID 2284045).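 On AC50: curve fitted for loss meaning shorter burst duration than DMSO.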 In short, it runs like this:
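Network-formation assay in primary rat cortical neurons; treatment spans twelve days of development. Mean burst duration per well is integrated by trapezoidal AUC and fitted in the loss-of-signal direction against DMSO baseline.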

Assay [7] is described as follows: CCTE_Shafer_MEA_dev_interburst_interval_mean: CCTE's Neural Network Formation Assay for Mean Interburst Interval, Shafer Lab (AID 2284046).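 Further: curve fitted for decrease in interburst interval relative to DMSO.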 In short, it runs like this: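 Developing rat cortical networks on 48-well MEAs receive compound from the day of plating. Burst intervals from each active electrode are averaged per well, and AUC over the recording days is fitted in the negative direction against DMSO.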

Assay [8] can be described thus: CCTE_Shafer_MEA_dev_inter_network_spike_interval_mean: CCTE's Neural Network Formation Assay for Mean Inter-network Spike Interval, Shafer Lab (AID 2284047).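 On AC50: potency for a decrease in mean inter-network spike interval below DMSO.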 Summed up:
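Rat cortical cultures, 1.5 x 10^5 cells/well on 48-well MEA plates; continuous exposure days 0–12, medium and compound refreshed DIV 5, 9. Mean time between consecutive network-spike peaks; AUC across DIV 5/7/9/12; DMSO baseline, negative fitting direction.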

Assay [9] is described as follows: CCTE_Shafer_MEA_dev_network_spike_number: CCTE's Neural Network Formation Assay for Number of Network Spikes, Shafer Lab (AID 2284048).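 Further: synchronized bursts across electrodes counted on days 5 7 9 12 and integrated as AUC.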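 On AC50: fit as a loss of signal meaning fewer network spikes than DMSO.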 In short, it runs like this: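 Extracellular recordings from 16-electrode wells track network formation in rat cortical cultures under continuous treatment from plating. The endpoint is network spike number, expressed as AUC across DIV 5–12 relative to DMSO vehicle.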

The nature of assay [10]: CCTE_Shafer_MEA_dev_network_spike_peak: CCTE's Neural Network Formation Assay for Mean Number of Electrodes in Network Spike, Shafer Lab (AID 2284049).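 On AC50: fitted for loss of signal meaning fewer electrodes in network spikes than DMSO.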 In short, it runs like this:
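Continuous 12-day exposure of rat cortical cultures, starting at plating, on MEA plates. Endpoint: electrodes participating in network-spike peaks, AUC across DIV 5–12, DMSO as negative control.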

Assay [11] in a line: CCTE_Shafer_MEA_dev_spike_duration_mean: CCTE's Neural Network Formation Assay for Mean Spike Duration, Shafer Lab (AID 2284051).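 Further: mean network spike duration pooled as area under curve over DIV 5 to 12 recordings.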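 On AC50: potency for a decrease in mean network spike duration versus DMSO.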 Summed up:
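Readout is the average length of network spikes, clustered firing across electrodes, summed over DIV 5, 7, 9 and 12 as area under the curve. Neurons from rat cortex developed networks on MEA plates under continuous 12-day exposure.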

Assay [12] in a line: CCTE_Shafer_MEA_dev_network_spike_duration_std: CCTE's Neural Network Formation Assay for Standard Deviation of Network Spike Duration, Shafer Lab (AID 2284052).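 Further: hits are decreases in network spike duration SD versus DMSO vehicle.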 In short, it runs like this: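 Read-out is the trapezoidal area-under-the-curve across recordings made on days 5, 7, 9 and 12, fitted in the negative direction against DMSO baseline. Neurons were primary rat cortical cells treated from day 0, with treatment renewed at each feed.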

A short description of assay [13]: CCTE_Shafer_MEA_dev_per_network_spike_spike_number_mean: CCTE's Neural Network Formation Assay for Mean Number of Spikes in a Network Spike, Shafer Lab (AID 2284053).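 On AC50: fitted as decrease in spikes per network spike relative to DMSO.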 Summed up: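 Continuous twelve-day exposure of developing rat cortical networks grown over 16 microelectrodes per well; spontaneous firing is captured at four time points, and the per-network-spike spike number is integrated over development by trapezoidal AUC.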

Assay [14] in a line: CCTE_Deisenroth_AIME_384WELL_CTox_Active: Cytotoxicity Assessment (CTOX) in CCTE's 384-well Estrogen Receptor Transactivation Assay with AIME metabolic competence (metabolism positive), Deisenroth Lab (AID 2284037; active means hit-call score of the fitted dose curve at least 0.9, where 1 is the maximum;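 further: chemicals first conditioned 2 h by alginate-bound induced rat liver S9 before cells; activity means signal loss indicating cell death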). In short, it runs like this: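 VM7Luc4E2 breast cells received medium pre-incubated 2 h with chemical over alginate microspheres holding induced male Sprague Dawley rat liver S9; viability read 24 h later by protease-substrate fluorescence. Loss of signal, bidirectional fit, 0.002–200 uM.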

The nature of assay [15]: CCTE_Deisenroth_AIME_96WELL_CTox_Active: Cytotoxicity Assessment (CTOX) in CCTE's 96-well Estrogen Receptor Transactivation Assay with AIME metabolic competence (metabolism positive), Deisenroth Lab (AID 2284028; active means hit-call score of the fitted dose curve at least 0.9, where 1 is the maximum). In short, it runs like this:
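Cytotoxicity in VM7Luc4E2 breast cells after 24 h exposure to medium from a 2 h metabolic pre-incubation with induced rat hepatic S9 in alginate microspheres; fluorescent live-cell protease readout, 10-point series 0.002–200 uM, n=4.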

Assay [16] deals with Estrogen receptor (Homo sapiens) (UniProt P03372). Briefly: CCTE_Deisenroth_AIME_384WELL_LUC_Inactive: CCTE's 384-well Estrogen Receptor Transactivation Assay without AIME metabolic competence (ERTA luciferase; metabolism negative), Deisenroth Lab (AID 2284038; active means hit-call score of the fitted dose curve at least 0.9, where 1 is the maximum;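 further: hits raise estrogen receptor luciferase signal so potencies reflect agonists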). Summed up:
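Metabolism-negative mode: AIME lids stamped in alginate-water, no hepatic S9. 2 h chemical incubation → medium onto VM7Luc4E2 ERTA, 24 h. Readout luciferase luminescence; gain-of-signal fit vs 17beta-estradiol. Conc. 0.002 - 200 uM.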

For assay [17] the target is unchanged. As to the kind of experiment: CCTE_Deisenroth_AIME_384WELL_LUC_Shift: CCTE's 384-well Estrogen Receptor Transactivation Assay with AIME metabolic competence data shift (ERTA luciferase; difference in metabolism positive and negative), Deisenroth Lab (AID 2284041).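 Further: shift is response with S9 minus without S9 so positive means metabolism raised ER signal.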 Summed up: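 Here, parent compounds undergo 2 h phase I metabolism by PB/BNF-induced rat S9 before 24 h transactivation in VM7Luc4E2 cells; the curve models S9-positive minus S9-negative response over a 10-point series.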

Assay [18] has the same target. Briefly: CCTE_Deisenroth_AIME_384WELL_LUC_Active: CCTE's 384-well Estrogen Receptor Transactivation Assay with AIME metabolic competence (ERTA luciferase; metabolism positive), Deisenroth Lab (AID 2284030; active means hit-call score of the fitted dose curve at least 0.9, where 1 is the maximum). In short, it runs like this:
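Test chemicals (10-point series, 0.002 - 200 uM) were preincubated 2 hours with alginate-immobilized phenobarbital/beta-naphthoflavone-induced male Sprague Dawley rat liver S9; conditioned medium then went onto VM7Luc4E2 breast cells for 24 hour. Luciferase gain-of-signal fitted relative to 17beta-estradiol.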

The test system of another assay is DIO2 (gene 1734). As to the kind of experiment: CCTE_GLTED_hDIO2: CCTE's human Deiodinase 2 (DIO2) Inhibition Assay, Great Lakes Toxicology and Ecology Division (GLTED) Lab (AID 2284050; active means hit-call score of the fitted dose curve at least 0.9, where 1 is the maximum). In short, it runs like this:
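Readout: absorbance from Sandell-Kolthoff detection of free iodide released by human DIO2 during a 3 h incubation with chemical. Cell-free format, n=3; activity fitted relative to DMSO negative control.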

A short description of assay [19]: CCTE_Deisenroth_AIME_96WELL_CTox_Inactive: Cytotoxicity Assessment (CTOX) in CCTE's 96-well Estrogen Receptor Transactivation Assay without AIME metabolic competence (metabolism negative), Deisenroth Lab (AID 2284029; active means hit-call score of the fitted dose curve at least 0.9, where 1 is the maximum). Summed up: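 Cytotoxicity in VM7Luc4E2 breast cells was scored as loss of fluorescent signal from a live-cell protease substrate 24 h after exposure, using bidirectional curve fitting. Test media came from a 2 h metabolism-negative pre-incubation (alginate-water, no hepatic S9) of compounds at 0.002-200 uM, with at least four replicates.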

In general, AC50 refers to the concentration at which the activity in the assay is half-maximal.

Each structure is given as a SMILES string. Values joined by “and” are separate entries in the source; they are usually repeats but may differ in a detail not shown here. Equal entries are not always repeated. Results filed as inconclusive are left out. A structure can be active in one record and inactive in another. Active and inactive are the calls of the source. How the source made its calls, unless noted: active means hit-call score of the fitted dose curve at least 0.9, where 1 is the maximum; inactive means score below 0.9.

Chain of Estrogen receptor (Homo sapiens) (P03372 whole entry, looked up): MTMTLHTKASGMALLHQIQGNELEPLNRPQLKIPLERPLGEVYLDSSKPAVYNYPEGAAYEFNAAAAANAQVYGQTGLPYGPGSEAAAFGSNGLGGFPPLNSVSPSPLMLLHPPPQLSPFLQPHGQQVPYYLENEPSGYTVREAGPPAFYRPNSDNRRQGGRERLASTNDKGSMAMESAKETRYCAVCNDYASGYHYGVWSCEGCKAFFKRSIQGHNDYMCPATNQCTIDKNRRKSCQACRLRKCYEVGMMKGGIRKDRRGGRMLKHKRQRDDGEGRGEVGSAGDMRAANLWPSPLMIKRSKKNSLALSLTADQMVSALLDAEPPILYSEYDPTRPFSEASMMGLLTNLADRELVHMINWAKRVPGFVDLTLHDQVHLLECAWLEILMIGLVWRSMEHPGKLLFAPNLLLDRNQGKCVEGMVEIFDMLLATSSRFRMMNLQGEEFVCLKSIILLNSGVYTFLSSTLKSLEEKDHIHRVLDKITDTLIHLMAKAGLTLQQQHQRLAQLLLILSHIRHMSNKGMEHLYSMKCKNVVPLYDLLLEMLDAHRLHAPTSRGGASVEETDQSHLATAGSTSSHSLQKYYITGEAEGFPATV

Regarding `CC1(C)C(C=C(Cl)Cl)C1C(=O)OCc1cccc(Oc2ccccc2)c1` (stereo unspecified), the result in assay [1], in assay [4], in [5], in [6], in [8] and in [9] was inactive. In addition, the compound was classed as inactive in assay [12]. Further, the AC50 in [2] is 21.4 µM (active) and 7.56 µM (active); in [3] it was 24.7 µM (active) and 10.1 µM (active); in [4], 27.7 µM (active); in [5] it was 25.5 µM (active); in assay [7] it was 25.4 µM (active) and 10.1 µM (active); in assay [10], 23.2 µM (active) and 9.11 µM (active). For the same compound, the half-maximal activity concentration (AC50) was 21.3 µM (active) and 10.1 µM (active) in [11]; 17.3 µM (active) and 10.1 µM (active) in [13].

For the compound `CCCOC(=O)NCCCN(C)C`, in assay [14], the call was inactive.

`C[C@]12C[C@H](O)[C@H]3[C@@H](CCC4=CC(=O)CC[C@@]43C)[C@@H]1CC[C@@H]2C(=O)CO`: the outcome in [15], in assay [14], in [16] and in assay [17] was inactive.

As to `c1ccc2[nH]c(-c3cscn3)nc2c1`, the figures for the AC50 in [18], in assay [16] and in assay [17] were 30.5 µM (active), 2.7 µM (active) and 482 nM (active), respectively. For the same compound, the result in assay [14] was inactive.

`CCCN(CCC)c1c([N+](=O)[O-])cc(C(F)(F)F)c(N)c1[N+](=O)[O-]`: the AC50 in the assay on DIO2 (gene 1734) is 20 µM (active).

On to `CC(C)CCCCCCc1ccc(O)cc1`, for which the AC50 in the assay on DIO2 (gene 1734) was 93.1 µM (active).

`Cc1nn(C)c(Oc2ccccc2)c1C=NOCc1ccc(C(=O)OC(C)(C)C)cc1`: the AC50 in [1] was 4.42 nM (active); in [2] it was 2.93 nM (active); in assay [3] it was 2.64 nM (active); in [4], 0.00544 µM (active); in assay [5], 0.00274 µM (active); in assay [6], 0.277 nM (active). Also, the half-maximal activity concentration (AC50) in assay [7] is 2.91 nM (active); in assay [8] it was 3.61 nM (active); in assay [9] it was 1.4 nM (active); in assay [10] it was 3.17 nM (active); in assay [11], 1.41 nM (active); in assay [12], 0.953 nM (active). The AC50 in assay [13] was 2.49 nM (active). Further, the result in assay [14] and in [17] was inactive.

For `CC(C)(c1ccc(O)cc1)c1ccc(O)cc1`, the AC50 in assay [15] was 125 µM (active); in assay [19], 104 µM (active); in [2] it was 15000 nM (active); in assay [3], 15000 nM (active); in assay [10], 20800 nM (active); in assay [11], 15000 nM (active). Also, the AC50 in [13] is 15000 nM (active). Also, the compound was called inactive in assay [1], in assay [2], in assay [3], in assay [4], in assay [5] and in [6]. For the same compound, the outcome in [7], in assay [8], in assay [9], in assay [10], in assay [11] and in assay [12] was inactive. In assay [13], the result was inactive.
